Compound activity (PubChem)
IL1B secr inh: blocks inflammasome-driven IL-1 beta release | THP-1 LPS/ATP IL-1B secretion, AlphaLISA, 16 h; stronger effect = lower value | activity change, % at 57.5 µM | hit rate 4.7% among 360,000 | AID 743279; in the data active = activity change below about -50%; inconclusive = mostly about -30% to -49%
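THP-1 cells pretreated 1 hr with compounds (up to 57.5 uM final), then stimulated with LPS (250 ng/mL final) plus ATP (1.25 mM final); secreted IL-1B measured by AlphaLISA after 16 hr, decreased signal indicating inhibition.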
HT1080NT lethal: kills 2HG-producing HT-1080-NT fibrosarcoma cells | HT-1080-NT fibrosarcoma viability, CellTiter-Glo ATP luminescence, 48 h | Potency, µM (series often up to 46.1 µM), for inactives: at the highest dose activity, negative = less viability, hits mostly cytotoxic | hit rate 1.6% among 360,000;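 also: NT is the 2HG producing partner of a matched IDH1 knockdown line; potency is read from the fitted curve at half-maximal effect; 0% = DMSO-treated cells and -100% = media-only wells without cells; nearly all actives have a fitted effect of over 55% in size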
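Viability of the 2HG-overproducing fibrosarcoma line after 48 hours of compound exposure at 37 degrees C was determined by luminescence with CellTiter-Glo, and concentration-effect curves were then fitted and categorized.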
uPA surface inh: blocks generation of uPA at the cell surface. cell surface uPA generation assay, qHTS. Potency, µM (doses to about 38.3 µM), for inactives: at the highest dose activity change, negative = inhibition, hits mostly inhibitors. hit rate 0.31% among 330,000; active = well fitted inhibition curve with a large enough effect; inconclusive = small, poorly fitted or top-dose-only effect; inactive = no such curve, though single readings can be large or run the other way; tested in mouse RAW 264.7 cells; also: potency is read from the fitted curve at half-maximal effect; nearly all actives have a fitted effect of over 55% in size
HT1080 IDH1KD tx: kills HT-1080 cells with IDH1 knockdown. Potency, µM (highest dose often 46.1 µM), without a hit: top-dose activity, negative = toxicity, usual class: cytotoxic. HT-1080 IDH1 knockdown viability, ATP luminescence, 48 h. hit rate 2% among 360,000. AID 686971;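 also: potency is read from the fitted curve at half-maximal effect; 0% = DMSO wells and -100% = cell-free medium wells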
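Luminescent ATP read-out (CellTiter-Glo, 10 min at room temperature) after 48 h compound exposure at 37 °C gave viability of IDH1-knockdown HT-1080 cells. Activity was normalised to DMSO and cell-free wells, then fitted as concentration-response curves.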
TDP1 cell noCPT: qHTS for Inhibitors of human tyrosyl-DNA phosphodiesterase 1 (TDP1): qHTS in cells in absence of CPT | hit rate 15% among 420,000 | DT40 Tdp1-/- hTDP1 cells, no CPT, ATP luminescence, 48 h | Potency, µM (highest dose often 46.2 µM), for inactives: at the highest dose activity change, negative = growth inhibition, actives largely listed as inhibitors | AID 686978, 2013; also: potency is read from the fitted curve at half-maximal effect; nearly all actives have a fitted effect of over 55% in size
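Camptothecin absent (DMSO only). Human TDP1-complemented DT40 knockout cells, 400 cells/well, 37 °C for minimum 48 hr; ATP measured via CellTiter-Glo, 30 min dark incubation, luminescence.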
TDP1 cell CPT: DT40-hTDP1 cell growth loss with CPT | chicken DT40 Tdp1-/-;hTDP1 cells + 20 nM CPT, ATP luminescence, 48 h | Potency, µM (doses to about 46.2 µM), for inactives: at the top dose activity change, negative = growth inhibition, hits mostly inhibitors | hit rate 12% among 420,000; also: potency is read from the fitted curve at half-maximal effect; nearly all actives have a fitted effect of over 55% in size
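Chicken DT40 Tdp1-/- cells complemented with human TDP1, 400 cells/well, exposed to compounds plus 20 nM camptothecin for at least 48 h at 37 C; viability read as ATP content by CellTiter-Glo luminescence.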
The depositor's hits bear a star; ? = inconclusive; . = not tested or not shown; [ ] = remark or other dose. Rows were chosen to be rich in hits. Some 19% of all compounds tested hit in one or more screens of this group. Unless noted, calls follow the shape of the dose curve; as a rule, active = well fitted curve in the direction sought with a large enough effect; inconclusive = small, poorly fitted or top-dose-only effect, or another doubt; inactive = no such curve, though single readings can be large; an effect the other way counts as inactive or inconclusive. Unless noted, % is scaled to controls: 0 for no effect and ±100 for the full control effect.

SMILES	IL1B secr inh	HT1080NT lethal	uPA surface inh	HT1080 IDH1KD tx	TDP1 cell noCPT	TDP1 cell CPT
Cc1ccc2c(c1)[C@H]1[C@H](CO2)[C@H](c2ccccc2)[C@]2(C)C(=O)Nc3cc(F)ccc3C(=O)N12	?	?	7.1µM*	8.2µM*	?	?
CC(C)(C)NC(=O)C(c1ccc(C#N)cc1)n1c(=O)c(-c2cc3ccccc3[nH]2)nc2ccccc21 (configuration not stated)	16	?	.	?	?	?
CC(C)(C)C1CCSC2=NCCC[C@]2(c2ccccc2)C1 (some centres not stated)	-1	-16%	.	-25%	18µM*	?
Cc1ccnc(NC(=O)COc2ccc(Cl)cc2)n1	-15	6%	5%	6%	-2%	-5%
CCc1noc(C)c1C(=O)OCC(=O)NCc1ccccc1	15	2%	4%	3%	-7%	-13%
Cn1c(C(=O)NC2CCCCCC2)cc2c(=O)n(C)c3ccccc3c21	-8	?	-7%	8%	16µM*	15µM*
COc1ccc(NC(=O)c2c(NC(=O)CCC(=O)O)sc3c2CCCCC3)cc1	40	-15%	12%	5%	-18%	-8%
COc1ccc2nc(Nc3nc(CSc4nnnn4-c4ccccc4)cc(=O)[nH]3)nc(C)c2c1	17	4%	-4%	8%	?	?
O=C(CC1SC(=Nc2ccccc2)N(CCc2ccccn2)C1=O)Nc1ccc(F)cc1 (configuration not stated)	-9	?	-14%	?	?	?
CCCC(=O)NC(c1ccc2c(c1)OCO2)c1cc(Cl)c2cccnc2c1O (configuration not stated)	-82*	8.2µM*	-4%	3.7µM*	3.7µM*	4.6µM*
CC1(C)CC2C1CCC1(C)OC2(C)CCC1O (configuration not stated)	.	.	.	.	-8%	2%
O=[N+]([O-])c1cccc(CSc2nnc(Cc3ccccc3)n2-c2ccc(F)cc2)c1	3	-19%	3%	-28%	?	18µM*
COc1ccc(OC)c(NC(=O)C2CCCN(S(=O)(=O)c3cccc4nsnc34)C2)c1 (configuration not stated)	-2	-6%	4%	?	16µM*	16µM*
Cn1c(C(=O)NC2CCCCC2)cc2c(=O)n(C)c3ccccc3c21	-6	20%	-10%	-1%	16µM*	?
COc1ccc(/C=N/N2CCN(Cc3ccc(C)cc3)CC2)cc1Br	-9	-1%	-4%	-1%	?	-21%
CCC(C)OC(=O)c1[nH]c2c(c1C)C(=O)CC(c1ccc(N(C)C)cc1)C2 (configuration not stated)	8	?	10µM*	23µM*	15µM*	23µM*
OCC1(CCOc2ccccc2)CCN(Cc2cn[nH]c2-c2ccc(F)cc2)CC1	-57*	?	5%	23µM*	?	3%
CC(=O)Nc1ccc(NC(=O)C2CCN(S(C)(=O)=O)CC2)cc1	24	2%	.	2%	-1%	1%
CC(C)(C)NC[C@H](O)COc1cccc2c1CCCC2=O	-17	-5%	-3%	-13%	-19%	-5%
Cc1ccc(C)c(Nc2nc(-c3ccncc3)nc3ccccc23)c1	13	-15%	6%	-4%	?	-28%
CCC(c1nnnn1-c1ccc2c(c1)OCCO2)N1CCN(C)CC1 (configuration not stated)	11	19%	.	6%	-23%	7%
CC1=Nc2cc(C(=O)NCCCOC(C)C)ccc2Sc2ccccc21	13	?	-3%	8.2µM*	21µM*	16µM*
COc1ccccc1CNc1ncccn1	4	11%	-3%	9%	0%	23%
COc1ccccc1CNC(=O)C1CCCN(S(=O)(=O)c2c(C)[nH]c(=O)[nH]c2=O)C1 (configuration not stated)	4	17%	-1%	14%[9.24 µM]	-4%	-7%
CCN1CCN(CC(=O)n2c3c(c4ccccc42)CC(C)CC3)CC1 (configuration not stated)	-12	?	-1%	0%[9.24 µM]	18µM*	?
SMILES	IL1B secr inh	HT1080NT lethal	uPA surface inh	HT1080 IDH1KD tx	TDP1 cell noCPT	TDP1 cell CPT
CC1(C(=O)Nc2ccccc2)CCN1C(=O)Cc1ccc(-c2ccccc2)cc1 (configuration not stated)	-7	?	.	?	18µM*	23µM*
Cc1onc(-c2c(F)cccc2Cl)c1C(=O)OCC(=O)NC(=O)NCC(C)C	-19	-25%	10%	-17%	7.3µM*	-23%
O=C(COc1ccc(Br)cc1CNCCc1ccccc1)NCc1ccccc1	?	21µM*	?	?	7.3µM*	12µM*
Cc1[nH]c2ccccc2c1C(=O)C(=O)NCc1ccncc1	14	15%	0%	21%	-17%	-1%
COc1cccc(/C=C/C(=O)Nc2ccc(N3CCOCC3)cc2)c1OC	-13	-11%	-5%	-9%	?	8%
CC(C)c1ccc(NC(=O)c2ccc(F)c(S(=O)(=O)N3CCc4ccccc43)c2)cc1	.	.	.	.	7.3µM*	5.2µM*
Cc1cccc(C)c1N=C1SC(CC(=O)Nc2c(C)cccc2C)C(=O)N1CCc1ccccn1 (configuration not stated)	?	-6%	-3%	-9%	16µM*	?
Nc1ccccc1N1CCN(C(=O)c2ccccc2)CC1	-3	15%	1%	12%	-7%	-21%
COc1ccccc1-c1ocnc1C(=O)N1CCN(S(=O)(=O)c2ccc(NC(C)=O)cc2)CC1	-5	5%	5%	4%	?	-9%
CC(C)(C)C(=O)c1c(N)[nH]c(C(=O)c2ccccc2)c1-c1cc2ccccc2nc1Cl	5	18%	.	27%	?	-3%
Cc1cccc(-n2c(-c3ccco3)nc3c(cnn3-c3ccc(F)cc3)c2=O)c1	.	.	.	.	16µM*	16µM*
C=C1C(C(=O)Nc2ccccc2)C1C(=O)Nc1ccccc1 (configuration not stated)	6	2%	6%	-7%	0%	0%
Cc1cccc(C)c1NC(=S)NC(C)CCc1ccccc1 (configuration not stated)	-1	-7%	-3%	-2%	16µM*	?
CCCOc1ccc(C2CC(=O)Nc3cc(OC)c(OC)cc32)cc1 (configuration not stated)	51	-2%	-4%	-21%	-29%	?
CCC(C)(C)n1nnnc1C(c1ccc(O)c(OC)c1)N1CCc2ccccc2C1 (configuration not stated)	17	3%[9.24 µM]	.	?	13µM*	7.3µM*
OC(c1ccccc1)c1ncc(-c2cccc(OCc3ccccc3)c2)[nH]1 (configuration not stated)	-12	?	.	?	?	?
COc1ccccc1CCNC(=O)c1cc(COc2cccc(C(F)(F)F)c2)on1	-8	-5%	0%	-11%	?	?
